Measured values as given in PubChem BioAssay AID1645860 (Buhrlage Lab, Dana-Farber Cancer Institute and Novartis …, 2021).
In all, about 47,000 compounds went through this assay and about 2,500 (5.3%) were called active. Only a selection was taken, and actives are over-represented in it overall. A number with no mark means an inactive call. Rule as the data show it: active = inhibition above about 30%; inactive = the rest.

biological target: Ubiquitin carboxyl-terminal hydrolase 30 (Homo sapiens) (UniProt Q70CQ3); assay: blocks human USP30 ubiquitin-rhodamine cleavage (AID 1645860); settings: purified USP30, Ub-rhodamine cleavage fluorescence; at 25 µM; hits give high values
Sequence (Q70CQ3 whole entry, looked up): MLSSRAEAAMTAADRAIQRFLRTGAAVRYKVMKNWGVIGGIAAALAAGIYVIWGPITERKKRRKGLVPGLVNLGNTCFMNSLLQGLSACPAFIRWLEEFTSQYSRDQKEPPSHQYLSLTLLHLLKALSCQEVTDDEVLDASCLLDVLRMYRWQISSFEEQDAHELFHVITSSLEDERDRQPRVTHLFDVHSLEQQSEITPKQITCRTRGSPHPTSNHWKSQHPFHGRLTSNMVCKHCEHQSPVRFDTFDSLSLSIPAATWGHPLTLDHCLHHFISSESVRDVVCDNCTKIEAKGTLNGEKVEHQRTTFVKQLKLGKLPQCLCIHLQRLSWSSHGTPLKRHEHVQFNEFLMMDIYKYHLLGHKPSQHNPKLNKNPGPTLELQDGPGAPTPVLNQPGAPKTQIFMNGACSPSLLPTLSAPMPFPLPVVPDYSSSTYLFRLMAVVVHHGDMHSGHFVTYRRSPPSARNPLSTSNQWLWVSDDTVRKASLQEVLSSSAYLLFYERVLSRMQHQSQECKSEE

| SMILES | inhibition |
| --- | --- |
| CSCC[C@H](NC(=O)N1CCn2c1nc1ccccc12)C(=O)NCc1ccc2c(c1)OCO2 | 43.3% (active) |
| COc1cccc(CNC(=O)c2ccc(-c3cncnc3)nc2)c1 | 17.3% |
| CCN(CC)S(=O)(=O)c1ccc(C(=O)Nc2sc(C)c(C)c2C(N)=O)cc1 | 36.2% (active) |
| CC(C)n1cnc2c1C(C(=O)N1CCN(C)CC1)N(Cc1ccccc1)CC2 (centres undefined) | 9.34% |
| Cc1ccc(F)c2c(=O)c3c([nH]c12)CCN(CC(=O)Nc1cccc(C#N)c1)C3 | -178% |
| CC(C)(C)C(=O)Cn1c(=O)n(Cc2ccco2)c(=O)c2ccccc21 | 1.71% |
| Cc1ccc(-n2c(SCC(=O)N3CCOCC3)nnc2-c2cc3ccccc3o2)cc1 | -10.7% |
| Cc1cc2n(n1)CCCN2C(=O)CCC(=O)Nc1ccc(F)cc1F | -24.2% |
| CN(C(=O)CSCc1nc(-c2ccc(F)cc2)no1)c1ccc(F)cc1 | -1.42% |
| CC1CCN(C(=O)CSc2ccc3nnc(-c4cccc(F)c4)n3n2)CC1 | -0.05% |
| COCC(=O)N1CCCCCC1C1CCN(c2nn3cc(C)nc3s2)CC1 (centres undefined) | 16.4% |
| CNc1nc(C2CCNCC2)nc2c1CCN(S(=O)(=O)c1ccccc1Cl)C2 | -118% |
| c1ccc(-c2ccc(NCc3ccc4c(c3)OCO4)nn2)cc1 | 33.6% (active) |
| CC(C)C(=O)N1CCN(C(=O)Cc2ccccc2)CC2(CC(=O)N(C)C2)C1 (centres undefined) | 17% |
| O=C(Cn1cc(S(=O)(=O)Cc2ccccc2F)c2ccccc21)N1CCCCCC1 | 3.16% |
| Cc1cc2oc(=O)cc(CN3CCN(Cc4ccccc4)CC3)c2cc1C | 3.27% |
| C=C1CCC2[C@](C)(CCC[C@]2(C)C(=O)OC)[C@H]1CCc1ccoc1C[N+](C)(C)Cc1ccccc1 (some centres undefined) | 72.7% (active) |
| CCN1C(=O)CCc2cc(NC(=O)Cc3ccc(OC)c(Cl)c3)ccc21 | -7.67% |
| CNc1cc(C)nc(C2CN(C(=O)c3ccnn3C(C)C)CCO2)c1 (centres undefined) | 15.8% |
| O=C(NCCc1ccccc1)c1ccc2c(=O)n(Cc3ccco3)c(=O)n(Cc3cccc([N+](=O)[O-])c3)c2c1 | 66.4% (active) |
| O=C(Nc1nnc(-c2cccc([N+](=O)[O-])c2)o1)C1CCN(S(=O)(=O)c2ccc3c(c2)CCC3)CC1 | 40.6% (active) |

| SMILES | inhibition |
| --- | --- |
| CCOc1nc2cccnc2n(CC(=O)Nc2ccc(F)cc2F)c1=O | -13% |
| CCC(=O)c1ccc(OCC(=O)Nc2ccc3c(c2)CCC3)cc1 | -0.468% |
| COc1cccc(-c2ocnc2C(=O)NCc2ccc(OC)c(OC)c2)c1 | -25.4% |
| COc1ccccc1-n1ccnc(NC(=O)c2cccc(F)c2)c1=O | 11% |
| COC[C@H]1C[C@@H]2CN(S(=O)(=O)c3ccc(F)cc3)C(C)[C@H]1N2C (some centres undefined) | -8.47% |
| COCCn1cnc2nnc3ccc(C(=O)NC(C)C)cc3c21 | -9.87% |
| CCCOc1ccc(CNC(=O)C2CCCN(c3nnc(N4CCCC4=O)s3)C2)cc1 (centres undefined) | 5.69% |
| Cc1ccc(-c2cc(C(F)F)n3ncc(C(=O)NCC(C)C)c3n2)cc1 | 38.7% (active) |
| Cc1cccc(N2CC(C)Cn3c2nc2c3c(=O)n(CC(=O)OCc3ccccc3)c(=O)n2C)c1 (centres undefined) | -36.6% |
| Cc1nc(N(C)C)cc(N2CCN(C(=O)Nc3ccc4c(c3)OCCO4)CC2)n1 | -13.9% |
| O=S(=O)(Nc1cccc(O)c1)c1ccc2oc3ccc(S(=O)(=O)Nc4cccc(O)c4)cc3c2c1 | 42.9% (active) |
| COc1ccc(CCNC(=O)c2ccc3ccccc3c2)cc1OC | -12.8% |
| COCCn1c(=O)[nH]c2cc(C(=O)NCCNc3ccc([N+](=O)[O-])cc3C#N)ccc2c1=O | -7.15% |
| CCOc1ccccc1N1CCN(C(=O)c2snc(-c3ccncc3)c2N)CC1 | 1.69% |
| Cc1cc(NC2CCCCC2)n2ncc(-c3ccccc3Cl)c2n1 | -16.5% |
| Cc1cccc(-c2nnc(-c3cccc(S(=O)(=O)N4CCCC4)c3)o2)c1 | 10.5% |
| O=C(Cn1cnc2c(sc3ccccc32)c1=O)Nc1ccc2c(c1)OCCO2 | -498% |
| CN(CC(=O)Nc1ccc(F)cc1Cl)Cc1ccc2c(c1)OCO2 | -9.47% |
| CC(C)c1noc2ncc(-c3nnc(C4CC4)o3)cc12 | -9.16% |
| c1ccc(-c2csc3ncnc(NC4CCCc5ccccc54)c23)cc1 (centres undefined) | -52.1% |
| N#Cc1ccc(OC(=O)c2cc(S(=O)(=O)N3CCOCC3)c(Cl)cc2Cl)cc1 | 1.53% |

| SMILES | inhibition |
| --- | --- |
| Clc1ccc(C2NC3=NCN(Cc4ccco4)CN3c3nc4ccccc4n32)cc1 (centres undefined) | 36.4% (active) |
| Cc1ccc(Nc2nc(NCC(=O)Nc3cc(C)ccc3C)nc(Nc3ccc(C)cc3)n2)cc1 | -44% |
| COc1ccc2c(Sc3ccccc3)c(C(=O)NCc3ccc4c(c3)OCO4)[nH]c2c1 | 7.37% |
| CC(C)=CCC(O)C1=CC(=O)c2c(O)ccc(O)c2C1=O (centres undefined) | 74.5% (active) |
| CCCCOc1ccc(C(=O)Nc2ccc3c(c2)CCC(=O)N3CCC)cc1 | 46.1% (active) |
| CCN1CCC2(CC1)OC(=O)C(C)=C2C(=O)NCc1ccccc1OC | 3.07% |
| COc1ccc(-n2c(SCC(=O)OC(C)C)nnc2-c2ccccn2)cc1 | 16.8% |
| CC(C)[C@H](NC(=O)N1CCn2c1nc1ccccc12)C(=O)NCCc1ccccc1 | -9.82% |
| COc1ccccc1N(Cc1nc2nc(C)cc(C)n2n1)C(=O)c1ccccc1 | -0.203% |
| Cc1cc(=O)c2c(O)cccc2o1 | -221% |
| COc1ccc(CC(=O)Nc2ccc3c(c2)CN(C(=O)c2ccco2)CC3)cc1 | 19.1% |
| Cc1cccc(NC(=O)Nc2ccc3c(c2)N(S(=O)(=O)c2ccccc2)CC3)c1C | 30.5% (active) |
| COc1ccc2ncc(S(=O)(=O)c3ccccc3)c(N3CCOCC3)c2c1 | -25.7% |
| Cc1cncc(C(=O)N[C@@H]2CC[C@H]3Oc4ccccc4N[C@H]3[C@@H]2O)c1 | 6.67% |
| COc1ccc(N(CC(=O)NCc2ccco2)S(=O)(=O)c2ccccc2[N+](=O)[O-])c(OC)c1 | 3.13% |
| O=C(CNC(c1ccccc1)c1ccccc1)Nc1ccc(F)cc1 | 13.6% |
| CCOC(=O)C1CCCN(c2cc3n(c(=O)n2)CCc2cc(OC)c(OC)cc2-3)C1 (centres undefined) | -59.6% |
| O=c1c2cnc(N3CCCCC3)nc2ccn1Cc1cccnc1 | 1.8% |
| CCN1Cc2c(C(=O)NCCC(C)C)ncn2-c2ccccc2S1(=O)=O | -4.42% |
| O=C(Cn1cnc2ccccc21)N1CCCc2ccccc21 | -7.37% |
| O=C(Nc1cc(-c2ccccc2)nn1C1CCS(=O)(=O)C1)c1ccccc1F (centres undefined) | -4.62% |

| SMILES | inhibition |
| --- | --- |
| Cc1cc(-c2nnc(SCC(=O)Nc3ccc(Br)c(C)c3)n2N)n[nH]1 | 71.5% (active) |
| CCS(=O)(=O)N1CCc2c(nc(C3CCCN3)nc2NC)C1 (centres undefined) | -56.6% |
| Cc1cc(Nc2ncc(C)s2)cc(C2CCCN2c2ncccn2)n1 (centres undefined) | -49.2% |
| Cc1cc(=O)oc2c(C)c(OC(C)C(=O)NCc3ccncc3)ccc12 (centres undefined) | 6.63% |
| CCc1ccc(-n2c(=O)c3ccccc3n(CC(=O)NCCC3=CCCCC3)c2=O)cc1 | 41% (active) |
| CCCCN(c1ccccc1)S(=O)(=O)c1cccc(C(=O)OCC(=O)NCc2ccc3c(c2)OCO3)c1 | 47.1% (active) |
| COc1cccc(NC(=O)Cn2c(C)cc(C)c2-c2nc(C(C)C)no2)c1 | -10.3% |
| O=c1c2[nH]c3ccc(Cl)cc3c2ncn1Cc1cccnc1 | -14.2% |
| O=C(Nc1ccc(C(F)(F)F)cc1)N1CCc2[nH]cnc2C1c1ccncc1 (centres undefined) | 13% |
| Cc1cccc(NC(=O)c2cccn2Cc2noc(C3CC3)n2)n1 | -19.2% |
| CCc1nc(-c2ccc(-n3cc(C(=O)NCc4nc5ccc(C)cc5[nH]4)c(C)n3)cc2)no1 | 8.95% |
| COc1cccc(C(=O)NCc2ccc(-c3nc4cnccc4o3)cc2)c1 | 30.7% (active) |
| Cc1cccc(NS(=O)(=O)c2ccc3nnc(C)n3c2)c1 | -4.01% |
| Cc1nc2cc(C(=O)NCc3ccccn3)ccc2n1-c1cccc(F)c1 | 0.251% |
| CC(C)(C)C(=O)N1CCC2(COCc3cnc(NCc4ccco4)nc32)C1 (centres undefined) | 2.12% |
| COc1ccc(NC(=O)Cc2noc(-c3cccc(OC)c3)n2)cc1 | -26.6% |
| O=C(NCC1CC1)c1nc(-c2ccc3[nH]ccc3c2)no1 | 0.789% |
| O=C(NCc1ccccn1)C1CCCN(c2ccc(-c3ccccc3)nn2)C1 (centres undefined) | 23.1% |
| CNC(=O)NC1CCN(c2nc3cccnc3n(Cc3ccc(C)cc3)c2=O)CC1 | -0.331% |
| Cc1ccccc1CNS(=O)(=O)c1c[nH]c2ncccc12 | -1.83% |
| COc1ccccc1N(CC(=O)NCc1cccnc1)S(=O)(=O)c1ccc(C)cc1 | -6.24% |
